# Measured values taken from PubChem BioAssay.
# Inconclusive results are not listed. Activity calls are given as the source filed them. Unless noted, how the calls were made is not given here.
# How the values were obtained:
# [1] = molecular target: ATP-dependent translocase ABCB1 (Homo sapiens) (UniProt P08183); experiment: MDR1 (ABCB1) efflux transporter inhibition, cell-based (AID 377; in the data active means fluorescence slope change above about 50%); details: MDR1-expressing cells, fluorescent substrate accumulation slope; stronger effect = higher value; concentration not given here
# Chain of ATP-dependent translocase ABCB1 (Homo sapiens) (P08183 whole entry, looked up): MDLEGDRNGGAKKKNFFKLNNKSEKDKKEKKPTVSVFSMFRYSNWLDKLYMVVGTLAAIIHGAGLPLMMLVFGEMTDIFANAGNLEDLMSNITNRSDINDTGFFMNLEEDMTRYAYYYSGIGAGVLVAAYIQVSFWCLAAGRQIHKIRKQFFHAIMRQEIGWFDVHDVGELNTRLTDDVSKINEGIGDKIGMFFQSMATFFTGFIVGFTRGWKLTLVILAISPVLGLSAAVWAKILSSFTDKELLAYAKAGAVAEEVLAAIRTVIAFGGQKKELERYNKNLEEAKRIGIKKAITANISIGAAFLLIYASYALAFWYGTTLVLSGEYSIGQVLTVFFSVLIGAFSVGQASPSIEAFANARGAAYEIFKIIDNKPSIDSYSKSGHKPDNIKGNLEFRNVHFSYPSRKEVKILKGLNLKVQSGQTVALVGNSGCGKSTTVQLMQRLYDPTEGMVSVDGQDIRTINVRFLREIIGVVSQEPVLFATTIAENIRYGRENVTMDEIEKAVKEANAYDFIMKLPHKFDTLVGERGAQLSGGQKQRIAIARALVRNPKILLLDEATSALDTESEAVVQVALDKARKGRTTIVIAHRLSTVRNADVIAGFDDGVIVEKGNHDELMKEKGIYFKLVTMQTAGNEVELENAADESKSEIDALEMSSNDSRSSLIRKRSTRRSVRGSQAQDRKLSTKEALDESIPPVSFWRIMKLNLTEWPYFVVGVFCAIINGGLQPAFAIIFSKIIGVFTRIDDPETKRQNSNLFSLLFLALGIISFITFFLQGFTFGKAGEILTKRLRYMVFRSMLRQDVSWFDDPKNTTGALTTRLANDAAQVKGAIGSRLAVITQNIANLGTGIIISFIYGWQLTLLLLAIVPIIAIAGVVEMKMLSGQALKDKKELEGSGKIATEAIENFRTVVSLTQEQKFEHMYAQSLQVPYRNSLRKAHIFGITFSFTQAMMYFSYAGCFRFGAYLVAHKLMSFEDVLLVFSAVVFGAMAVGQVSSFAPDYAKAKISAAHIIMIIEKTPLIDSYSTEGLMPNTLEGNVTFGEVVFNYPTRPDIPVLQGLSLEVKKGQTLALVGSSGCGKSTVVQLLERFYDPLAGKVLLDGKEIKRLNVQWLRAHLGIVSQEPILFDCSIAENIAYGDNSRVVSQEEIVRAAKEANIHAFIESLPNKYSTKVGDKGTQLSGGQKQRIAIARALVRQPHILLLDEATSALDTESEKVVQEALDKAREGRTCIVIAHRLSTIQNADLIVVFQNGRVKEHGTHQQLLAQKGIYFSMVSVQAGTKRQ
# [2] = reducers of polyQ inclusions in PC12 cells, cell-based, NGF-treated PC12, GFPQ80 (AID 1614); details: PC12 NGF-treated GFP-polyQ80 inclusion reduction;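 further: lower means fewer inclusions and 0 means no inclusions at all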
# [3] = circadian clock period modulators, cell-based, LOPAC library, luminescence reporter (AID 2774); details: circadian reporter cells, at 7 µM, actives lie on both sides;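 further: values are relative to mean of DMSO wells on each plate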
# [4] = tested on: Hepatitis C virus NS3 helicase; experiment: HCV NS3 helicase inhibitors, primary screen, biochemical, fluorescence polarization, LOPAC1280 library (AID 687035; in the data active means inhibition above about 37%); details: Purified HCV NS3 helicase, Cy5-dT15 ssDNA binding fluorescence polarization; stronger effect = higher value; concentration not given here
# [5] = Cy5 fluorescence quenching or enhancement artefacts, artefact control for HCV NS3 helicase inhibitor project, biochemical, LOPAC1280 (AID 687037); details: Cy5-DNA-NS3h complex fluorescence interference counterscreen
# [6] = phospholipid biosynthesis inhibitors in animal cells, primary screen, cell-based, LOPAC library, screen 4 (AID 1347384); details: phospholipid biosynthesis inhibition screen, at 10 µM
# [7] = growth inhibition of DIPG glioma cells, dose response, cell-based, SU-DIPG-XIII, MIPE4.0, CellTiter-Glo, qHTS (AID 1347061; cut-off not given, nearly all actives have AC50 up to about 37 µM;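 further: cells exposed to compound for 48 hours before readout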); details: SU-DIPG-XIII viability, CellTiter-Glo ATP luminescence
# [8] = growth inhibition of DIPG glioma cells, dose response, cell-based, JHH-DIPG-1, MIPE4.0, CellTiter-Glo, qHTS (AID 1347062; cut-off not given, nearly all actives have AC50 up to about 27 µM;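 on AC50: cells exposed to compound for two days before readout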); details: JHH-DIPG-1 viability, CellTiter-Glo ATP luminescence
# [9] = growth inhibition of DIPG glioma cells, dose response, cell-based, SU-DIPG-IV, MIPE4.0, CellTiter-Glo, qHTS (AID 1347063; cut-off not given, nearly all actives have AC50 up to about 30 µM;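 further: compound exposure lasted 48 hours before the viability readout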); details: SU-DIPG-IV viability, CellTiter-Glo ATP luminescence
# [10] = SU-DIPG-VI glioma cell viability, MIPE4.0 library, CellTiter-Glo luminescence, qHTS (AID 1347066; cut-off not given, nearly all actives have AC50 up to about 30 µM;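 further: cells exposed to compound for 48 hours before readout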); details: CellTiter-Glo ATP luminescence
# [11] = growth inhibition of DIPG glioma cells, dose response, cell-based, SU-DIPG-XVII, MIPE5.0, CellTiter-Glo, qHTS (AID 1347060; cut-off not given, nearly all actives have AC50 up to about 26 µM;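 on AC50: cells exposed to compound for 48 hours before viability readout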); details: SU-DIPG-XVII viability, CellTiter-Glo ATP luminescence
# [12] = viability loss in pontine glioma line – cell-based, SU-DIPG-XXV, MIPE5.0, CellTiter-Glo, qHTS, dose response (AID 1347065; cut-off not given, nearly all actives have AC50 up to about 26 µM;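 further: cells exposed to compound for 48 hours before ATP readout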); details: CellTiter-Glo ATP luminescence
# [13] = SU-DIPG-XXV glioma cell viability, MIPE5.0 library, qHTS (AID 1347068; cut-off not given, nearly all actives have IC50 up to about 30 µM;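 on IC50: cells exposed to compound for 48 hours before viability readout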)
# [14] = modifiers of HSF1 nuclear foci, imaging, Selleck Cancer Library (AID 1347162; in the data active means plate-normalised HSF1 focus index below about 0.46); details: human cells, at 10 µM; SSMD: measured here: HSF1 foci SSMD mean; cell count: measured here: cell number; plate-normalised HSF1 focus index: stronger effect = lower value
# [15] = growth inhibition of DIPG glioma cells, dose response, cell-based, SU-DIPG-XIII, MIPE5.0, CellTiter-Glo, qHTS (AID 1347064; cut-off not given, nearly all actives have AC50 up to about 23 µM;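 on AC50: cells exposed to compound for 48 hours before the viability read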); details: SU-DIPG-XIII viability, CellTiter-Glo ATP luminescence
# [16] = JHH-DIPG-1 glioma cell viability, MIPE5.0 library, CellTiter-Glo luminescence, qHTS (AID 1347067; cut-off not given, nearly all actives have AC50 up to about 26 µM;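 further: cells exposed to compound for 48 hours before readout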); details: JHH-DIPG-1 glioma viability, CellTiter-Glo ATP luminescence
# [17] = tested on: Aerobactin synthetase IucA (Klebsiella pneumoniae); experiment: IucA aerobactin synthetase inhibitors, biochemical, Tocris library, absorbance (AID 1345561); details: purified IucA enzyme assay, absorbance (OD) read-out; stronger effect = lower value;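 tested at 8 µM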;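 further: 100% = enzyme without compound and 0% = no enzyme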
smiles,measurement,setting,value
c1ccc2c(c1)CCCC2C1=NCCN1 (centres undefined),fluorescence slope change,[1],13.8% (inactive)
same,inclusion score,[2],2
same,period change,[3],-0.02 h (inactive)
same,inhibition,[4],-3% (inactive)
same,fluorescence ratio (interference),[5],1 (inactive)
same,outcome,[6],inactive
CCCCNC(=O)NS(=O)(=O)c1ccc(C)cc1,inclusion score,[2],2
same,period change,[3],0 h (inactive)
same,inhibition,[4],-5% (inactive)
same,fluorescence ratio (interference),[5],1 (inactive)
same,outcome,[6],inactive
CCN(CC)CCOC(=O)C1(C2CCCCC2)CCCCC1,period change,[3],0.005 h (inactive)
same,inhibition,[4],-4% (inactive)
same,fluorescence ratio (interference),[5],1 (inactive)
same,outcome,[6],inactive
CCCNC(C)C(=O)Nc1ccccc1C (centres undefined),inclusion score,[2],2
same,period change,[3],-0.13 h (inactive)
same,inhibition,[4],-1% (inactive)
same,fluorescence ratio (interference),[5],1 (inactive)
same,outcome,[6],inactive
Cc1nc2ccccn2c(=O)c1CCN1CCC(C(=O)c2ccc(F)cc2)CC1,period change,[3],-0.415 h (inactive)
same,inhibition,[4],-3% (inactive)
same,fluorescence ratio (interference),[5],1 (inactive)
same,outcome,[6],inactive
CCS(=O)(=O)CCn1c([N+](=O)[O-])cnc1C,fluorescence slope change,[1],11.6% (inactive)
COc1ccc2cc(CCC(C)=O)ccc2c1,inclusion score,[2],2
C[C@@H]1O[C@@H](OC[C@H]2O[C@@H](Oc3c(-c4ccc(O)c(O)c4)oc4cc(O)cc(O)c4c3=O)[C@H](O)[C@@H](O)[C@@H]2O)[C@H](O)[C@H](O)[C@H]1O,inclusion score,[2],2
CN(C)CC/C=C1\c2ccccc2COc2ccccc21,fluorescence slope change,[1],109% (active)
same,period change,[3],0.025 h (inactive)
same,inhibition,[4],-5% (inactive)
same,fluorescence ratio (interference),[5],1 (inactive)
same,outcome,[6],inactive
C[C@]12CCC(=O)C=C1CC[C@@H]1[C@@H]2C(=O)C[C@@]2(C)[C@H]1CC[C@]2(O)C(=O)CO,fluorescence slope change,[1],29.4% (inactive)
same,period change,[3],-0.215 h (inactive)
same,inhibition,[4],1% (inactive)
same,fluorescence ratio (interference),[5],1 (inactive)
same,outcome,[6],inactive
Cc1cccc(Nc2ccncc2S(=O)(=O)NC(=O)NC(C)C)c1,outcome,[7],inactive
same,outcome,[8],inactive
same,outcome,[9],inactive
same,outcome,[10],inactive
O=C1[C@H](CC[C@H](O)c2ccc(F)cc2)[C@@H](c2ccc(O)cc2)N1c1ccc(F)cc1,outcome,[11],inactive
same,AC50,[12],20.9 µM (active)
same,outcome,[13],inactive
same,SSMD,[14],0.185
same,cell count,[14],6580
same,plate-normalised HSF1 focus index,[14],1.01 (inactive)
CCCSc1ccc2nc(NC(=O)OC)[nH]c2c1,fluorescence slope change,[1],97.2% (active)
C[C@]12C=CC(=O)C=C1CC[C@@H]1[C@@H]2C(=O)C[C@@]2(C)[C@H]1CC[C@]2(O)C(=O)CO,outcome,[11],inactive
same,outcome,[7],inactive
same,outcome,[8],inactive
same,outcome,[9],inactive
same,outcome,[15],inactive
same,outcome,[12],inactive
same,outcome,[10],inactive
same,outcome,[16],inactive
same,outcome,[13],inactive
COc1ccc([C@@H]2Sc3ccccc3N(CCN(C)C)C(=O)[C@@H]2OC(C)=O)cc1,fluorescence slope change,[1],71.5% (active)
same,period change,[3],0.035 h (inactive)
same,inhibition,[4],-1% (inactive)
same,fluorescence ratio (interference),[5],1.1 (inactive)
same,remaining activity,[17],113% (inactive)
same,outcome,[11],inactive
same,outcome,[15],inactive
same,outcome,[12],inactive
same,outcome,[16],inactive
same,outcome,[13],inactive
same,outcome,[6],inactive
Cc1cccc(Nc2ccccc2C(=O)O)c1C,inclusion score,[2],1.5
Cc1onc(-c2ccccc2)c1-c1ccc(S(N)(=O)=O)cc1,outcome,[11],inactive
same,outcome,[15],inactive
same,outcome,[12],inactive
same,outcome,[16],inactive
same,outcome,[13],inactive
CN[C@@H]1[C@H](O)[C@H](NC)[C@H]2O[C@@]3(O)C(=O)C[C@@H](C)O[C@H]3O[C@@H]2[C@H]1O,fluorescence slope change,[1],67% (active)
same,inclusion score,[2],1.5
same,AC50,[7],4.69 µM (active)
same,AC50,[8],1.05 µM (active)
same,AC50,[9],0.332 µM (active)
same,AC50,[10],1.48 µM (active)
CC(=O)[C@H]1CC[C@H]2[C@@H]3C[C@H](C)C4=CC(=O)CC[C@]4(C)[C@H]3[C@@H](O)C[C@]12C,fluorescence slope change,[1],55.7% (active)
Cc1cccc(CN2CCN(C(c3ccccc3)c3ccc(Cl)cc3)CC2)c1 (centres undefined),AC50,[11],23.5 µM (active)
same,AC50,[9],18.7 µM (active)
same,AC50,[15],20.9 µM (active)
same,AC50,[10],20.9 µM (active)
same,AC50,[16],16.6 µM (active)
same,IC50,[13],23.5 µM (active)
CN(C)c1ccc(O)c2c1C[C@H]1C[C@H]3[C@H](N(C)C)C(=O)C(C(N)=O)=C(O)[C@@]3(O)C(=O)C1=C2O,fluorescence slope change,[1],103% (active)
same,inclusion score,[2],0
same,outcome,[8],inactive
same,outcome,[10],inactive
same,outcome,[16],inactive
same,outcome,[13],inactive
C[C@H](CCC(=O)O)[C@H]1CC[C@H]2[C@@H]3C(=O)C[C@@H]4CC(=O)CC[C@]4(C)[C@H]3CC(=O)[C@]12C,fluorescence slope change,[1],97.9% (active)
C[C@]12CCC(=O)C=C1CC[C@@H]1[C@@H]2[C@@H](O)C[C@@]2(C)[C@H]1CC[C@]2(O)C(=O)CO,period change,[3],-0.16 h (inactive)
same,inhibition,[4],-3% (inactive)
same,fluorescence ratio (interference),[5],1 (inactive)
same,outcome,[11],inactive
same,outcome,[8],inactive
same,outcome,[15],inactive
same,outcome,[12],inactive
same,outcome,[10],inactive
same,outcome,[16],inactive
same,outcome,[13],inactive
same,SSMD,[14],2.5
same,cell count,[14],6980
same,plate-normalised HSF1 focus index,[14],1.13 (inactive)
same,outcome,[6],inactive
C[C@]12CCC(=O)C=C1CC[C@@H]1[C@@H]2[C@@H](O)C[C@@]2(C)[C@H]1CC[C@]2(O)C(=O)COC(=O)CCC(=O)O,period change,[3],-0.475 h (inactive)
C[C@H]1C[C@@H]2[C@H]([C@@H](O)C[C@@]3(C)[C@H]2CC[C@]3(O)C(=O)CO)[C@@]2(C)C=CC(=O)C=C12,fluorescence slope change,[1],127% (active)
same,outcome,[11],inactive
same,outcome,[8],inactive
same,outcome,[15],inactive
same,outcome,[12],inactive
same,outcome,[16],inactive
same,outcome,[13],inactive
CC(=O)OCC[N+](C)(C)C,inclusion score,[2],2
Nc1nc2ncc(CNc3ccc(C(=O)N[C@@H](CCC(=O)O)C(=O)O)cc3)nc2c(=O)[nH]1,fluorescence slope change,[1],5.4% (inactive)
same,inclusion score,[2],1.5
